Results on twelve compounds are retold here after PubChem BioAssay (Tox21).

The nature of experiment [1]: qHTS assay to identify small molecule agonists of the vitamin D receptor (VDR) signaling pathway - cell viability counter screen (AID 743224). Further: series mostly up to about 63 µM; nearly all actives have a fitted effect of over 50% in size. The gist of the method: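 Counter screen run in the same wells as the VDR-bla reporter assay: CellTiter-Glo luminescence, 30 min at room temperature, after 16 h compound treatment at 37C of cells pre-plated for 4 h.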
Experiment [2] in a line: qHTS assay to identify small molecule antagonists of the vitamin D receptor (VDR) signaling pathway - cell viability counter screen (AID 743225). Further: nearly all actives have a fitted effect of over 50% in size. In short, it runs like this:
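Cytotoxicity toward the VDR-bla HEK 293T line was scored by ATP-based CellTiter-Glo luminescence, read in the wells already used for the beta-lactamase readout after 16 h compound treatment under 3 nM 1-alpha,25-dihydroxyvitamin D3 stimulation.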

Experiment [3] can be described thus: qHTS assay to identify small molecule agonists of the NFkB signaling pathway (AID 1159509; active means well fitted curve in the direction sought with a large enough effect in the signal ratio in the repeat runs, not every such curve was filed as active; the % refers to the signal ratio; further: series mostly up to about 61 µM). In short, it runs like this: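 Pathway activation was measured in ME-180 cells stably expressing beta-lactamase under NF-kB response element control. Substrate cleavage was read as the 460/530 nm emission shift after 5 hr compound incubation.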
A short description of experiment [4]: qHTS assay to identify small molecule agonists of the endoplasmic reticulum stress response signaling pathway (AID 1159516; active means well fitted activation curve with a large enough effect in the signal ratio in the repeat runs, not every such curve was filed as active; the % refers to the signal ratio). In short, it runs like this:
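Ratiometric FRET readout (405 nm excitation; 460 and 530 nm emission) of a beta-lactamase gene driven by the ER stress response element, after 2 hr substrate loading. HeLa ESRE-bla cells were seeded overnight and treated with compounds for only 5 hr at 37 C.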

Experiment [5] is described as follows: qHTS assay to identify small molecule agonists of the endoplasmic reticulum stress response signaling pathway - cell viability counter screen (AID 1159517; calls by dose curve; further: series mostly up to about 61 µM; nearly all actives have a fitted effect of over 50% in size). The gist of the method: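 Cpd-treated ESRE-bla HeLa (5 hr, 37 C) → LiveBLAzer 2 hr RT → CellTiter-Glo 30 min RT → luminescence.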
Experiment [6] deals with Nuclear receptor ROR-gamma (Homo sapiens) (UniProt P51449). As to the kind of experiment: qHTS assay to identify small molecule antagonists of the retinoid-related orphan receptor gamma (ROR-gamma) signaling pathway (AID 1159521; further: nearly all actives have a fitted effect of over 50% in size; further: potency means the concentration at half of the fitted maximal effect). In short, it runs like this:
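Readout: ONE-Glo luciferase luminescence, 30 min at room temperature. System: Tet-on RORγ CHO, RORE-LUC. Sequence: compound 2 h, doxycycline 1 uM final, 16 h at 37 C.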

Experiment [7] can be described thus: qHTS assay to identify small molecule agonists of the AP-1 signaling pathway - cell viability counter screen (AID 1159525; calls by dose curve; further: nearly all actives have a fitted effect of over 55% in size). The gist of the method:
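Each titration point was normalised to DMSO and tetra n-octyl ammonium bromide controls. The read was Cell Titer Glo luminescence after 30 min at RT, following 5 h compound exposure of ME-180 AP-1-bla cells at 37 °C.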

A short description of experiment [8]: qHTS assay to identify small molecule agonists of the AP-1 signaling pathway (AID 1159526; calls by dose curve).
In experiment [9] the target is Retinoic acid receptor RXR-alpha (Homo sapiens) (UniProt P19793). The experiment is described as follows: qHTS assay to identify small molecule agonists of the RXR signaling pathway (AID 1159527; calls by dose curve; further: nearly all actives have a fitted effect of over 35% in size). In short, it runs like this: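 Reporter activation is measured as beta-lactamase activity via FRET substrate cleavage (emission 460/530 nm) in HEK 293T cells expressing an RXR-alpha-driven bla construct, following 16 hr compound exposure at 37 C.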
Retinoic acid receptor RXR-alpha (Homo sapiens), sequence (P19793 whole entry, looked up): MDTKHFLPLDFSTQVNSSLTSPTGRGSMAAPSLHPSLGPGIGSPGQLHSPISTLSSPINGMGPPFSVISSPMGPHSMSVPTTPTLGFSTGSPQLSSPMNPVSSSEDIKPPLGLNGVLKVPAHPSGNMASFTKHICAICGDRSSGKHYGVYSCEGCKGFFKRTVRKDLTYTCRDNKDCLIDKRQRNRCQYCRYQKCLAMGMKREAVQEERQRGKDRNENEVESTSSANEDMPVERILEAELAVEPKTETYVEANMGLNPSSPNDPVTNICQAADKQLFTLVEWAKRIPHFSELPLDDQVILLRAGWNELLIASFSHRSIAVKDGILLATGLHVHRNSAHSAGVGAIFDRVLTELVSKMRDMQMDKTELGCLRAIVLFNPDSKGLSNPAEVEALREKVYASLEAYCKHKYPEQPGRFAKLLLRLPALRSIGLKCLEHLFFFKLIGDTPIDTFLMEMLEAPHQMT

Experiment [10] can be described thus: qHTS assay to identify small molecule agonists of the RXR signaling pathway - cell viability counter screen (AID 1159529). The gist of the method: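 Tox21 10K compounds were tested for cytotoxicity against GeneBLAzer RXR-alpha HEK 293T cells grown in 2% charcoal-stripped FBS. Exposure lasted 16 hr at 37 C, 5% CO2; viability read by CellTiter-Glo luminescence.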

The nature of experiment [11]: qHTS assay to identify small molecule antagonists of the retinoid acid receptor (RAR) signaling pathway - cell viability counter screen (AID 1159551). Further: nearly all actives have a fitted effect of over 35% in size. The gist of the method: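 Cytotoxicity counter screen: ATP content quantified by CellTiter-Glo luminescence in C3RL4 cells treated 6 hr at 37 C with compound and retinol (1 uM final). Cells plated at 1,000/well and cultured overnight before dosing.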

A short description of experiment [12]: qHTS assay to identify small molecule antagonists of the retinoic acid receptor (RAR) signaling pathway (AID 1159552; further: nearly all actives have a fitted effect of over 50% in size; further: potency means the concentration at half of the fitted maximal effect). The gist of the method: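 Overnight-plated C3RL4 reporter cells get compound, then retinol to 1 uM final; plates sit 6 hr at 37 C, 5% CO2. A luciferase reagent is added and light output recorded after 30 min at room temperature.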
Experiment [13] in a line: qHTS assay to identify small molecule agonists of the retinoic acid receptor (RAR) signaling pathway (AID 1159553). Further: potency means the concentration at half of the fitted maximal effect. In short, it runs like this:
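Luminescence was measured 30 min after luciferase reagent addition at room temperature. Before that, C3RL4 reporter cells (1,000 per well, plated overnight) were treated with compound for 6 hr at 37 C and 5% CO2.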

A short description of experiment [14]: qHTS assay to identify small molecule antagonists of the retinoid-related orphan receptor gamma (ROR-gamma) signaling pathway - cell viability counter screen (AID 1159520). Further: nearly all actives have a fitted effect of over 50% in size. The gist of the method:
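Tet-on ROR gamma CHO cells (1,000/well) were plated 4 hr, given compounds in DMSO for 2 hr at 37 C, then induced with 1 uM final doxycycline for 16 hr. Viability was read as ATP by CellTiter-Glo luminescence after 30 min.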

The nature of experiment [15]: qHTS assay to identify small molecule antagonists of the estrogen related receptor (ERR) signaling pathway - cell viability counter screen (AID 1224818).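 Further: series mostly up to about 46 µM; viability measured after 17.5 h of compound exposure.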 The gist of the method:
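Cytotoxicity counter screen: fluorescence from CellTiter-Fluor, added after 17.5 h compound exposure at 37 C and read 30 min later. ERR cell line seeded at 2,000 cells/well, preincubated 6 h before dosing.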

Experiment [16] is described as follows: qHTS assay to identify small molecule antagonists of the estrogen related receptor signaling pathway with the pleiotropic PPARgamma coactivator (PGC) cell viability counter screen (AID 1224822; further: series mostly up to about 46 µM). The gist of the method: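 Viability counter-screen read by fluorescence intensity after 30 min with CellTiter-Fluor at 37 C; PGC/ERR reporter cells were exposed to compounds for 17.5 h at 37 C following a 6 h preincubation.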

Records with an inconclusive call do not appear. Active and inactive are the calls of the source. Unless noted, the call rests on the fitted dose curve; in most records, active means well fitted curve in the direction sought with a large enough effect in the repeat runs; inconclusive means weak or mixed curves; inactive means no such curve, though single readings can be large; an effect the other way counts as inactive or inconclusive.

In the case of `c1ccoc1`, the Potency entry in [1], in experiment [2], in experiment [5], in experiment [6], in experiment [7] and in experiment [9] was “inactive” in each case. For the same compound, the Potency result in experiment [10] and in [11] was “inactive” in each case. Also, the compound was classed as inactive in experiment [3], in [4] and in experiment [8].

For `Oc1ccc(Cl)c(Cl)c1Cl`, the Potency entry in experiment [2], in experiment [7], in experiment [9], in experiment [10], in [11] and in experiment [13] was “inactive” each time. Also, the result in [3], in experiment [4] and in experiment [8] was inactive. Moreover, the Potency in experiment [6] is 50.3 µM (active); in experiment [12], 63.4 µM (active).

Take `O=Cc1ccc(Cl)cc1Cl`: the Potency result in experiment [1], in experiment [2], in [14], in experiment [6], in experiment [7] and in experiment [9] was “inactive” in each case. Besides, the Potency entry in experiment [10], in experiment [11] and in [13] was “inactive” in each case. The compound was called inactive in [3], in experiment [4] and in experiment [8].

As for `CC(C)(C)C(O)C(Oc1ccc(Cl)cc1)n1cncn1` (centres undefined), the Potency entry in experiment [2], in [14], in experiment [7], in experiment [10], in experiment [11] and in experiment [13] was “inactive” each time. Moreover, in [16], the Potency result is “inactive”. In addition, the call in experiment [3] and in experiment [15] was inactive.

Regarding `CCCCCCC#N`, the Potency entry in experiment [1], in [2], in [5], in experiment [14], in experiment [6] and in experiment [7] was “inactive” each time. The Potency entry in [10], in experiment [11], in experiment [12] and in [13] was “inactive” in each case. The compound was called inactive in [3] and in [8].

On to `N#CCc1ccccc1`, for which the Potency result in experiment [1], in experiment [2], in experiment [5], in [14], in [6] and in [7] was “inactive” throughout. The Potency entry in [9], in experiment [10], in [11], in experiment [12] and in experiment [13] was “inactive” in each case. Moreover, the outcome in [3] and in [8] was inactive.

As to `CC1C(=O)C[C@]2(C(C)C)C[C@H]12` (some centres undefined), the Potency result in experiment [1], in experiment [2], in experiment [5], in [6], in experiment [7] and in experiment [9] was “inactive” throughout. For the same compound, the Potency entry in experiment [10], in experiment [11] and in experiment [13] was “inactive” in each case. For the same compound, the compound was called inactive in experiment [3], in experiment [4] and in experiment [8].

On to `O=C(Nc1ccccc1)Nc1cnns1`, for which the Potency result in experiment [1], in [2], in [6], in [7], in experiment [10] and in experiment [11] was “inactive” in each case. Also, in experiment [13], the Potency entry is “inactive”. In addition, the outcome in experiment [3], in experiment [4] and in experiment [8] was inactive.

Turning to `NNC(=O)c1cccnc1`, the Potency result in experiment [1], in experiment [2], in [14], in experiment [6], in experiment [7] and in experiment [9] was “inactive” throughout. Moreover, the Potency result in [10], in experiment [11] and in experiment [12] was “inactive” in each case. The call in [3], in [4] and in experiment [8] was inactive. For the same compound, the Potency in experiment [13] was 30.7 µM (active).

`COP(=O)(OC)O/C(=C/Cl)c1cc(Cl)c(Cl)cc1Cl`: the outcome in experiment [3] and in experiment [4] was inactive. Besides, the Potency entry in experiment [7], in experiment [9], in [10] and in [11] was “inactive” each time.

`COc1nn(CSP(=S)(OC)OC)c(=O)s1`: the compound was called inactive in [3] and in experiment [15]. Further, the Potency entry in [11] and in experiment [16] was “inactive” in each case.

As to `COC1=CC(=O)O[C@@H](CCc2ccccc2)C1`, the Potency entry in [1], in [2], in experiment [14], in experiment [6], in experiment [7] and in experiment [11] was “inactive” throughout. Further, the Potency result in experiment [12] and in experiment [13] was “inactive” in each case. The compound was classed as inactive in experiment [3], in experiment [4] and in [8].
